Here are results for 31 compounds from ChEMBL document CHEMBL3433997, “St. Jude Leishmania screening dataset” (2016).

SMILES strings stand for the structures. Values joined by “and” are separate entries in the source; they are usually repeats but may differ in a detail not shown here. Equal values may be shown once.

For orientation: inhibition means the change of the read-out against control, counted positive when it falls.

Common to all, as to type: functional
In assay [1] the target is Solute carrier family 2, facilitated glucose transporter member 1 (Homo sapiens) (UniProt P11166). The assay can be described thus: ST_JUDE_LEISH: Cytotoxicity at 2uM final concentration against transgenic Leishmania Mexicana promastigotes LmGLUT1 that are glucose transport deficient and complemented with the human glucose transporter GLUT1. Activity is measured by DNA content using SYBR green in vitro.

Assay [2] concerns the target Hexose transporter 1 (Plasmodium falciparum) (UniProt O97467). The assay can be described thus: ST_JUDE_LEISH: Cytotoxicity at 2uM final concentration against transgenic Leishmania Mexicana promastigotes LmPfHT that are glucose transport deficient and complemented with the Plasmodium falciparum hexose transporter. Activity is measured by DNA content using SYBR green in vitro.

Assay [3] addresses Glucose transporter (Leishmania mexicana) (UniProt O61059). The assay can be described thus: ST_JUDE_LEISH: Cytotoxicity at 2uM final concentration against transgenic Leishmania Mexicana promastigotes LmGT2 that are glucose transport deficient and complemented with the L. Mexicana glucose transporter 2. Activity is measured by DNA content using SYBR green in vitro.

Solute carrier family 2, facilitated glucose transporter member 1 (Homo sapiens), sequence (P11166 whole entry): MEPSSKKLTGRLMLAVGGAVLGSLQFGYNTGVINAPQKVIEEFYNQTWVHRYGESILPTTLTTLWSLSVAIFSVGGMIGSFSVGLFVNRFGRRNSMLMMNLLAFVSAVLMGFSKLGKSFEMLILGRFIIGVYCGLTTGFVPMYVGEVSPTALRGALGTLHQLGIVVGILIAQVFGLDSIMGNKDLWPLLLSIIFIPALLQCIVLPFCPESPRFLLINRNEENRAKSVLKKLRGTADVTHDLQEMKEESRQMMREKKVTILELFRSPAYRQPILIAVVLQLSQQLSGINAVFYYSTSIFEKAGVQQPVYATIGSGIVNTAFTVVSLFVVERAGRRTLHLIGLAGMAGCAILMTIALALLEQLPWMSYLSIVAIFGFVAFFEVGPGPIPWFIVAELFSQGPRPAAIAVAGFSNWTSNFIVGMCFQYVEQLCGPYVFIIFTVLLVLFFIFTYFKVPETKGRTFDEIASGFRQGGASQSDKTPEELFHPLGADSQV

With `CC(C)CNCc1ccc(-c2cccc(CN(C(=O)Nc3ccccc3)C3CCN(Cc4ccccc4)CC3)c2)cc1`, the inhibition is 0.61% in assay [1], -0.02% in assay [2] and -1.04% in assay [3].

Consider `CCCCCCCc1cc(=O)c2ccccc2[nH]1`, for which the inhibition came out at 12.7% in assay [1], 3.61% in assay [2] and 1.21% in assay [3].

Take `CN(c1cc(NC(=O)c2ccc(F)cc2)ccn1)C1CCN(Cc2cccc(F)c2)CC1`: the inhibition in assay [1] stood at 2.51%; in assay [2] it was 6.07%; in assay [3] it was 3.83%.

For `Fc1ccc(N(c2nc(-c3cc(F)cc(C(F)(F)F)c3)cs2)C2CCNCC2)cc1`, the figures for the inhibition in assay [1], in assay [2] and in assay [3] were -1.03%, -0.75% and -1.46%, respectively.

In the case of `CN(C)c1cccc(NC(=O)NC2N=C(c3ccccc3)c3ccccc3N(CC(=O)N(C)c3ccccc3)C2=O)c1` (stereo not drawn), the figures for the inhibition in assay [1], in assay [2] and in assay [3] were 6.38%, 4.22% and 2.42%, respectively.

Regarding `Cc1[nH]c2ccc([N+](=O)[O-])cc2c1C1=CCN(C)CC1`, the inhibition stood at 1.47% in assay [1], 1.63% in assay [2] and 2.86% in assay [3].

`FC(F)(F)c1ccc(NC(=S)N2CCC(CN3CCC(c4c[nH]c5ccccc45)CC3)CC2)cc1`: the results for the inhibition in assay [1], in assay [2] and in assay [3] were -0.87%, -0.06% and 2.98%, respectively.

Regarding `CNCCN(C)C(=O)Oc1c(Cl)c(C)nc(C)c1-c1ccc(Oc2ccc(OC(F)(F)F)cc2)cc1`, the inhibition in assay [1] came to 4.11%; in assay [2], 4.04%; in assay [3], 4.28%.

On to `O=C(/C=C/c1cc(C(F)(F)F)ccc1F)NC1CCC(CN2CCC(c3c[nH]c4ccccc34)CC2)CC1` (stereo not drawn), for which the inhibition in assay [1] stood at 6.52%; in assay [2], 5.67%; in assay [3], 6.74%.

As for `Cc1cc(N)nc2ccc(CNCCc3ccccc3Br)cc12`, the inhibition in assay [1] stood at 1.91%; in assay [2] it was 1.25%; in assay [3] it was 1.79%.

Consider `CC1=CC(=O)[C@@H](O)[C@]2(C)[C@H]3[C@@]4(O)OC[C@@]35[C@@H](C[C@@H]12)OC(=O)C[C@H]5[C@@H](C)[C@H]4O`, for which the inhibition amounted to 7.27% in assay [1], 2.51% in assay [2] and 0.79% in assay [3].

Take `COc1ccc(O)c(CN2CCN(c3cc(C)ccc3C)CC2)c1`: the inhibition was 2.93% in assay [1], 3% in assay [2] and 2.89% in assay [3].

Consider `Oc1cc2c(cc1CN1CCN(Cc3ccccc3)CC1)CCC2`, for which the inhibition in assay [1] is 0.8%; in assay [2], 1.17%; in assay [3] it was -1.19%.

Take `O=C(/C=C/C=C/c1ccccc1)NC1CCC(CN2CCC(c3c[nH]c4ccccc34)CC2)CC1` (stereo not drawn): the inhibition was 2.53% in assay [1], 0.67% in assay [2] and 2.81% in assay [3].

Consider `C[C@H](Cc1ccc(OCCCCCCOc2ccccc2)cc1)NC[C@@H](O)c1cc(Br)no1`, for which the inhibition in assay [1] is 2.44%; in assay [2] it was 0.72%; in assay [3], -0.07%.

`COCCNCc1cccc(-c2ccc(CN(C(=O)Nc3ccccc3)C3CCN(Cc4ccccc4)CC3)cc2)c1`: the inhibition in assay [1] came to 2.81%; in assay [2] it was 0.8%; in assay [3] it was 2.73%.

For `C/C=C1\CN2CC[C@H]1C[C@H]2[C@H](O)c1ccnc2ccc(O)cc12`, the inhibition in assay [1] was -0.15%; in assay [2] it was -0.16%; in assay [3] it was 0.93%.

In the case of `CC(=O)N(Cc1cccc(-c2ccc(CNCCc3ccccc3)cc2)c1)C1CCN(Cc2ccccc2)CC1`, the values for the inhibition in assay [1], in assay [2] and in assay [3] were 4.3%, 5.39% and 2.97%, respectively.

Regarding `COC(=O)c1ccc(C[C@@H](C)NC[C@H](O)c2cccc(C(F)(F)F)c2)cc1`, the inhibition in assay [1] amounted to 3.2%; in assay [2], 4.43%; in assay [3] it was 0.45%.

For `CC[C@H]1CN2CC[C@@H]1C[C@H]2[C@H](O)c1ccnc2ccc(Cl)cc12`, the values for the inhibition in assay [1], in assay [2] and in assay [3] were 2.97%, 3.95% and 3.25%, respectively.

With `CC(Cc1ccc(-c2nc3ccccc3[nH]2)cc1)NCC(O)c1cccc(C(F)(F)F)c1` (stereo not drawn), the inhibition in assay [1] is 1.35%; in assay [2], -1.73%; in assay [3] it was -0.37%.

As for `CN(c1ccc(NC(=O)CCOc2ccccc2)cc1)C1CCN(Cc2cccc(O)c2)CC1`, the inhibition in assay [1] was 1.64%; in assay [2], -0.45%; in assay [3], -0.97%.

As to `CC(C)CNCc1cccc(-c2ccc(CN(C(=O)c3cccs3)C3CCN(Cc4ccccc4)CC3)cc2)c1`, the inhibition in assay [1] came to 2.62%; in assay [2], 4.53%; in assay [3], 6.86%.

Regarding `O=C(/C=C/c1ccc(Cl)c(Cl)c1)Nc1cccc(CN2CCC(c3c[nH]c4ccc(O)cc34)CC2)c1`, the inhibition was 0.9% in assay [1], 1.55% in assay [2] and -0.7% in assay [3].

For the compound `CS(=O)(=O)Nc1ccc2c(C3CCN(CC4CCN(C(=O)/C=C/c5ccc(Cl)c(Cl)c5)CC4)CC3)c[nH]c2c1`, the inhibition is -0.41% in assay [1], 0.85% in assay [2] and -2.09% in assay [3].

As to `CN(C)CCc1c[nH]c2ccc(C(=O)Nc3ccc(-c4ccncc4)cc3)cc12`, the inhibition in assay [1] is 0.58%; in assay [2], 0.83%; in assay [3] it was 0.61%.

Regarding `Cc1nc2ccccc2n1C1CC2CCC(C1)N2Cc1nccn1-c1ccccc1` (stereo not drawn), the inhibition stood at 0.86% in assay [1], 3.24% in assay [2] and 2.15% in assay [3].

With `NC(=O)c1ccc2[nH]cc(C3CCN(CC4CCC(NC(=O)/C=C/c5ccc(Cl)c(Cl)c5)CC4)CC3)c2c1` (stereo not drawn), the inhibition in assay [1] is -3.07% and 2.76%; in assay [2], -1.26% and 2.22%; in assay [3], 0.5% and 1.58%.

As to `OC1(CNCc2ccccc2)CCN(CCc2c[nH]c3ccc(F)cc23)CC1`, the inhibition was determined as 4.9% in assay [1], 8.31% in assay [2] and 5.83% in assay [3].

For the compound `COCC(=O)N(Cc1ccccc1-c1ccc(CNCCc2ccccc2)cc1)C1CCN(Cc2ccccc2)CC1`, the inhibition in assay [1] is 0.08%; in assay [2], 0.27%; in assay [3], -3.2%.

As to `CC(C)CNCc1cccc(-c2cccc(CN(C(=O)NC3CCCCC3)C3CCN(Cc4ccccc4)CC3)c2)c1`, the inhibition in assay [1] was 8.3%; in assay [2], 4.64%; in assay [3], 5.98%.
